# Screens deposited in PubChem by National Center for Advancing Translational Sciences (NCATS).
# Sampled rows, rich in hits. Any-hit rate of the full collection: about 19%.
# HT1080 IDH1KD tx: toxicity to HT-1080 IDH1 knockdown cells (counter line); HT-1080 IDH1 knockdown viability, ATP luminescence, 48 h; Potency, µM (series often up to 46.1 µM), for inactives: at the highest dose activity, negative = toxicity, most hits filed as cytotoxic; 360,000 compounds, 2% hits;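 note: potency is the fitted concentration of half-maximal effect; 0% = DMSO wells and -100% = cell-free medium wells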
#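 CellTiter-Glo luminescence after 48 h compound exposure at 37 degrees C of IDH1-knockdown HT-1080 cells in 5% FBS RPMI. %Activity scaled between DMSO wells and cell-free media wells, with curves fitted and assigned curve classes.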
# TDP1 cell CPT: growth inhibition of DT40 Tdp1-/-;hTDP1 cells with camptothecin (screen for TDP1 inhibitors); chicken DT40 Tdp1-/-;hTDP1 cells + 20 nM CPT, ATP luminescence, 48 h; Potency, µM (series often up to 46.2 µM), without a hit: at the highest dose activity change, negative = growth inhibition, hits mostly inhibitors; 420,000 compounds, 12% hits; note: potency is the fitted concentration of half-maximal effect; nearly all actives have a fitted effect of over 55% in size
#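 Chicken DT40 Tdp1-/- cells complemented with human TDP1, 400 cells/well, exposed to compounds plus 20 nM camptothecin for at least 48 h at 37 C; viability read as ATP content by CellTiter-Glo luminescence.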
# HT1080NT lethal: kills 2HG-producing HT-1080-NT fibrosarcoma cells | HT-1080-NT fibrosarcoma viability, CellTiter-Glo ATP luminescence, 48 h | Potency, µM (titrated, usually from 46.1 µM), without a hit: at the top dose activity, negative = less viability, actives largely listed as cytotoxic | 360,000 compounds, 1.6% hits | AID 686970;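 note: NT is the 2HG producing partner of a matched IDH1 knockdown line; potency is the fitted concentration of half-maximal effect; 0% = DMSO-treated cells and -100% = media-only wells without cells; nearly all actives have a fitted effect of over 55% in size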
#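 A 48-hour cytotoxicity screen used HT-1080-NT cells plated 2 hours before compound delivery. ATP-based CellTiter-Glo luminescence measured viability, normalized to DMSO and no-cell controls.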
# TDP1 cell noCPT: qHTS for Inhibitors of human tyrosyl-DNA phosphodiesterase 1 (TDP1): qHTS in cells in absence of CPT; DT40 Tdp1-/- hTDP1 cells, no CPT, ATP luminescence, 48 h; Potency, µM (top dose mostly 46.2 µM), without a hit: at the highest dose activity change, negative = growth inhibition, most hits filed as inhibitors; 420,000 compounds, 15% hits; note: potency is the fitted concentration of half-maximal effect; nearly all actives have a fitted effect of over 55% in size
#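 Growth of hTDP1-complemented DT40 Tdp1-knockout cells is measured by ATP luminescence after at least 48 hr compound exposure at 37 °C, with DMSO substituting for the 20 nM CPT used in the parallel screen.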
# IL-1B inflam inh: inhibitors of inflammasome signaling (IL-1 beta secretion). THP-1 LPS/ATP IL-1B secretion, AlphaLISA, 16 h; hits give low values. activity change, % at 57.5 µM. 360,000 compounds, 4.7% hits; in the data active = activity change below about -50%; inconclusive = mostly about -30% to -49%
#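 Secreted IL-1B measured by AlphaLISA bead assay after 16 h compound exposure of THP-1 cells; compounds (final up to 57.5 uM) added 1 h before LPS (250 ng/mL) and ATP (1.25 mM) stimulation; lower signal means less secretion.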
# An asterisk follows results filed as active; u = inconclusive; x = no result given; [ ] = another dose, or the depositor's remark. Unless noted, calls come from the whole dose curve; as a rule, active = well fitted curve in the direction sought with a large enough effect; inconclusive = small, poorly fitted or top-dose-only effect, or another doubt; inactive = no such curve, though single readings can be large; an effect the other way counts as inactive or inconclusive. Unless noted, % is set by controls: 0 for no effect and ±100 for the full control effect.
SMILES,HT1080 IDH1KD tx,TDP1 cell CPT,HT1080NT lethal,TDP1 cell noCPT,IL-1B inflam inh
O=C(NC1CCCCNC1=O)c1ccccc1 (configuration not stated),10%,21%,6%,-22%,x
Cc1ccc(-c2nc3ccc(Br)cn3c2Cc2cccc(F)c2)cc1,u,16µM*,u,u,-25
CN1CCN(CC(=O)Nc2c(C(=O)c3ccccc3)oc3ccccc23)CC1,21µM*,u,23µM*,u,-71*
O=Cc1ccccc1OCc1ccc2c(c1)OCO2,u,5.2µM*,u,2.9µM*,33
CC(C)NC(=O)COc1ccc(OCc2ccccc2)cc1,-12%,u,-9%,29µM*,23
C(=C\c1ccncc1)/c1ccccc1,19%,-3%,24%,10%,0
COc1ccccc1NC(=O)Nc1ccc(Cc2ccncc2)cc1,-7%,8%,0%,-3%,-87*
Cc1ccc(OCc2nnc(SCC(=O)Nc3ccccc3C(C)C)o2)cc1,x,-27%,x,-30%,x
C=CCc1ccc(OCC(O)CN2CCc3ccccc3C2)c(OC)c1 (configuration not stated),u,-25%,-29%,u,-16
CCOc1ccc(CC(=O)Nc2c(C(=O)c3ccc(C)cc3)oc3ccccc23)cc1OCC,x,u,x,18µM*,x
Cc1ccc2c(c1)C1CN(C)CCC1N2Sc1ccccc1[N+](=O)[O-] (configuration not stated),u,u,16µM*,16µM*,-89*
Cc1nnc(SCC(=O)NNC(=O)COc2ccc(Br)cc2)n1C,4%,1%,7%,8%,-2
CCN(CC)C(=O)CSc1nc2ccc(NC(=O)CSc3nccn3C)cc2s1,-5%,-29%,-22%,16µM*,-53*
O=C(Nc1ccc(Cn2cccn2)cc1)c1ccc(COc2ccccc2Br)cc1,u,13µM*,u,15µM*,-60*
O=C(c1csnn1)N1CCC2(CC1)CN(c1cccc(-c3ccccc3)c1)C2,x,23µM*,x,21µM*,x
COc1ccc(-c2ccc(/C=N/N3C(=O)C4C5C=CC(C6CC56)C4C3=O)o2)c([N+](=O)[O-])c1 (configuration not stated),5%,u,-9%,23µM*,-1
O=C(COc1ccccc1)Nc1ccc(S(=O)(=O)N(Cc2ccccc2)c2ccccc2)cc1,x,u,x,15µM*,x
COc1ccccc1NC(=O)CON=C(N)CC(=O)NC1CCCCC1,6%,-4%,1%,0%,6
CCCCN(C(=O)c1ccc(-c2ccc([N+](=O)[O-])cc2)o1)c1c(N)n(CC(C)C)c(=O)[nH]c1=O,-3%,u,0%,-21%,-21
CCN(CC)S(=O)(=O)c1ccc(-c2csc(C)n2)s1,-5%,-10%,6%,-20%,-4
CN(CCc1ccccn1)C(=S)Nc1cccc(S(=O)(=O)N(C)C)c1,7%,3%,17%,-28%,27
Cn1c2ccccc2c(=O)c2cc(NCCCN3CCOCC3)ccc21,-3%,u,-2%,u,u
COc1ccc(S(=O)(=O)NC2CCCC2)c(Cl)c1Cl,3%,-3%,-4%,0%,6
CC(C)NC(=O)NC(=O)COC(=O)c1cccc(S(=O)(=O)N2CCCCC2)c1,14%,-26%,11%,-1%,-15
COc1c(C)cccc1C(=O)Nc1ccc(N2CCN(C(=O)c3ccccc3C)CC2)cc1,-17%,16µM*,6%,15µM*,-106*
Cc1ccc(CN(C(=O)c2cc(=O)c3cc(C)cc(C)c3o2)C2CCS(=O)(=O)C2)cc1 (configuration not stated),-1%,u,-4%,18µM*,-16
O=C(CCNC(=O)c1ccccc1Cl)NCCc1ccc(C(F)(F)F)cc1,-3%,-7%,14%,-11%,8
CC(=O)Nc1ccc(-c2noc(-c3csc([C@@H]4C[C@H](O)[C@@H](CO)O4)n3)n2)cc1,7%,-14%,u,-15%,-55*
Cc1ccc(N=Cc2nc(-c3ccco3)oc2O)cc1,24%[9.24 µM],-9%,-4%,u,x
Cc1ccc(C)c(S(=O)(=O)N2CCN(C(=O)CCNC(=O)c3ccc(Br)cc3)CC2)c1,1%,23µM*,3%,21µM*,-17
